# Results filed as inconclusive are left out. Where a call stands in place of a potency, no number is given. Calls of active or inactive are those of the source. Unless noted, calls follow the shape of the dose curve; as a rule, active = well fitted curve in the direction sought with a large enough effect; inconclusive = small, poorly fitted or top-dose-only effect, or another doubt; inactive = no such curve, though single readings can be large; an effect the other way counts as inactive or inconclusive.
# Tests used:
# [1] = Primary qHTS for inhibitors of nuclear receptor binding SET domain protein 2 (NSD2) in an isogenic RCH-ACV NSD2 p.E1099K mutant (9B) (AID 1645876); also: nearly all actives have a fitted effect of over 70% in size; also: potency is read from the fitted curve at half-maximal effect
# [2] = Primary qHTS for inhibitors of nuclear receptor binding SET domain protein 2 (NSD2) in an RCH-ACV wild type WT cells (2C) (AID 1645877); also: nearly all actives have a fitted effect of over 70% in size; also: potency is read from the fitted curve at half-maximal effect
# [3] = biological target: Phospholipid hydroperoxide glutathione peroxidase GPX4 (Homo sapiens) (UniProt P36969); assay: Primary qHTS Assay for Inhibitors of Recombinant Selenoprotein Glutathione Peroxidase 4 (GPX4) (AID 1845192); also: nearly all actives have a fitted effect of over 65% in size
# Sequence of Phospholipid hydroperoxide glutathione peroxidase GPX4 (Homo sapiens) (P36969 whole entry, looked up): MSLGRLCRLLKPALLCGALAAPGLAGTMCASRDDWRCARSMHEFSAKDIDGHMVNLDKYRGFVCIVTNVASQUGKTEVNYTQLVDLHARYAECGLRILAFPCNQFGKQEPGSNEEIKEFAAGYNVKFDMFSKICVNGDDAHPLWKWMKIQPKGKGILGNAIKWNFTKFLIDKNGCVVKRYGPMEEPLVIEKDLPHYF
# In short: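 GR-coupled assay: recombinant GPX4 preincubated 30 min with compound at room temperature; final 200 nM GPX4, 1 mM GSH, 0.5 mM cumene hydroperoxide, 0.5 mM NADPH, 100 nM GR, 0.01% BSA, pH 7.5 Tris. NADPH fluorescence (340/450 nm) read at 0 and 15 min.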
# [4] = qHTS drug screen for cell cycle checkpoint inhibitors in PARPi-resistant BRCA-mutant ovarian cancer cell lines. (AID 1963452; calls by dose curve); settings: PEO1/OlaR viability, CellTiter-Glo luminescence, 96 h, stronger effect = lower value
# In short: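 PEO1, PEO4 and PEO1/OlaR ovarian cancer cells, 600 per well, exposed 96 h at 37C to a dilution series. Viability read by CellTiter-Glo luminescence, normalized to DMSO and empty wells; activity summarized as Z-AUC.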
# [5] = biological target: Glutathione peroxidase 1 (Homo sapiens) (UniProt P07203); assay: Primary qHTS Assay for Inhibitors of Recombinant Selenoprotein Glutathione Peroxidase 1 (GPX1) (AID 1845191); also: nearly all actives have a fitted effect of over 65% in size
# Sequence of Glutathione peroxidase 1 (Homo sapiens) (P07203 whole entry, looked up): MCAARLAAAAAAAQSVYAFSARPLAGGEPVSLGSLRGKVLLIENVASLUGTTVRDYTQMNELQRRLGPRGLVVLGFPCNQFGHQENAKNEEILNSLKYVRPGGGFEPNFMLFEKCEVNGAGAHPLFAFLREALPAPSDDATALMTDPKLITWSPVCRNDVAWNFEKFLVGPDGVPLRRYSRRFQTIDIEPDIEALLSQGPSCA
# In short: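 GR-coupled assay: compounds preincubated 30 min at room temperature with GPX1, then reaction started with CHP; final 10 nM GPX1, 1 mM GSH, 0.5 mM CHP, 0.5 mM NADPH, 100 nM GR, 0.01% BSA, pH 7.5 Tris buffer. NADPH fluorescence (340/450 nm) read at 0 and 15 min.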
# [6] = biological target: Tyrosine-protein kinase Yes (Homo sapiens) (UniProt P07947); assay: qHTS for small molecule inhibitors of Yes1 kinase: Primary Screen (AID 686947); also: nearly all actives have a fitted effect of over 60% in size
# Sequence of Tyrosine-protein kinase Yes (Homo sapiens) (P07947 whole entry, looked up): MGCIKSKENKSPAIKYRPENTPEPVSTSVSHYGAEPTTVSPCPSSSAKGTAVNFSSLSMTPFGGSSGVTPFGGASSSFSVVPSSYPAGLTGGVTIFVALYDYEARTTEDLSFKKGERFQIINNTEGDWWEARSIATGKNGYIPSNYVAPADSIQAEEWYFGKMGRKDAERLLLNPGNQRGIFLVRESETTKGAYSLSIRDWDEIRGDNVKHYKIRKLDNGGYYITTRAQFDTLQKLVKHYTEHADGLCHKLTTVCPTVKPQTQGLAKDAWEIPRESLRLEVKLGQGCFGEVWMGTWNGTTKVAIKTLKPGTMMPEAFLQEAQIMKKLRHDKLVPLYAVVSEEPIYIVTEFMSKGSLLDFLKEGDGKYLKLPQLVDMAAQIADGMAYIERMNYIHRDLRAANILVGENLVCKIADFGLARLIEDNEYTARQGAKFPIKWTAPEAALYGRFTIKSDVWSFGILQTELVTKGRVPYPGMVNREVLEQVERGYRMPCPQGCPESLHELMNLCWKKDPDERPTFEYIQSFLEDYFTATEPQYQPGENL
# In short: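 ADP-Glo luminescence readout; final 4 nM Yes1, 0.1 mM ATP, 0.3 mg/mL poly(E4Y), Tris pH 7.5, MgCl2, DTT, Brij-35. 20 min compound preincubation, 60 min reaction at RT. Normalized to DMSO wells with and without enzyme.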
# [7] = qHTS for small molecule inhibitors of Yes1 kinase: Counter Assay (AID 686950);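 also: no kinase present so only ADP-Glo detection of a fixed ADP amount is tested; luminescence from ADP-Glo reporting ADP in a fixed ATP and ADP mixture; series mostly up to about 77 µM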
# In short: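 Enzyme-free detection counter-screen: compounds preincubated 20 min in buffer, then 0.08 mM ATP plus 0.02 mM ADP added for 60 min at room temperature; ADP-Glo luminescence. Buffer 50 mM Tris pH 7.5, 10 mM MgCl2, 150 mM NaCl; normalized to ATP+ADP and ATP-only controls.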
# [8] = biological target: Rap guanine nucleotide exchange factor 3 (Homo sapiens) (UniProt O95398); assay: Confirmatory qHTS for antagonist of cAMP-regulated guanine nucleotide exchange factor 3 (EPAC1) (AID 1645880); also: nearly all actives have a fitted effect of over 55% in size
# Sequence of Rap guanine nucleotide exchange factor 3 (Homo sapiens) (O95398 whole entry, looked up): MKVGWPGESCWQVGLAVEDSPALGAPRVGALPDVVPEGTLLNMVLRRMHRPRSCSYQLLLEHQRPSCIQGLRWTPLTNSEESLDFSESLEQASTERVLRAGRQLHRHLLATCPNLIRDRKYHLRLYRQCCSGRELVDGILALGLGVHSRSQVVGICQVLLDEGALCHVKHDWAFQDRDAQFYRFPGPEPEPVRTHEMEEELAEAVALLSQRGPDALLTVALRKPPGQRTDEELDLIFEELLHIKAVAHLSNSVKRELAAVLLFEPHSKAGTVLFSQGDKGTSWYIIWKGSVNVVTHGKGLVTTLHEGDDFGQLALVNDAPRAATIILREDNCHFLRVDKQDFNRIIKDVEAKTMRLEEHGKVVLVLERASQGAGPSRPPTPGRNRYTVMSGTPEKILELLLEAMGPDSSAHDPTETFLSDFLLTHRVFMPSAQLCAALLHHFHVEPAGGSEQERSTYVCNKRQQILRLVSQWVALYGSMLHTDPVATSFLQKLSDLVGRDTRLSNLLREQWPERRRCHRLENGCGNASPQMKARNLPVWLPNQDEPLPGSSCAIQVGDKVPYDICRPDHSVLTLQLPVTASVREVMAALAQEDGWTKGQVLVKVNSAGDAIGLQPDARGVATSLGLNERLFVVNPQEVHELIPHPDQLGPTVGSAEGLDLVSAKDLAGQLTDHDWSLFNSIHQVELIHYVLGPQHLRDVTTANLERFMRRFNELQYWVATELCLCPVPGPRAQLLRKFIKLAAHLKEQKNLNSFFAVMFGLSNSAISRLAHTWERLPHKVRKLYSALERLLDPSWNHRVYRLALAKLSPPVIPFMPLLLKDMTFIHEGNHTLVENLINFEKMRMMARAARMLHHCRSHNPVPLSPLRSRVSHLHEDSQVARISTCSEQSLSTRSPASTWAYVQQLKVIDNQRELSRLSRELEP
# In short: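 Nucleotide exchange uses 100 nM EPAC1, 250 nM RAP1B-BODIPY-GDP and 50 uM GDP, with compounds in a concentration-titration series. After 5 min at room temperature, fluorescence (480 nm ex/540 nm em) is read every 5 min for 30 min. Data are normalized to control ATA and DMSO.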
# [9] = biological target: Rap guanine nucleotide exchange factor 3 (Homo sapiens) (UniProt O95398); assay: Confirmatory qHTS for agonist of cAMP-regulated guanine nucleotide exchange factor 3 (EPAC1) (AID 1645881);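 also: EPAC1 catalysed release of BODIPY-GDP from Rap1B seen as fluorescence loss; nearly all actives have a fitted effect of over 75% in size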
# [10] = biological target: Rap guanine nucleotide exchange factor 4 (Homo sapiens) (UniProt Q8WZA2); assay: Confirmatory qHTS for agonist of cAMP-regulated guanine nucleotide exchange factor 4 (EPAC2) (AID 1645884);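 also: nucleotide exchange releases bodipy-GDP from Rap1 and this lowers its fluorescence; nearly all actives have a fitted effect of over 65% in size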
# Sequence of Rap guanine nucleotide exchange factor 4 (Homo sapiens) (Q8WZA2 whole entry, looked up): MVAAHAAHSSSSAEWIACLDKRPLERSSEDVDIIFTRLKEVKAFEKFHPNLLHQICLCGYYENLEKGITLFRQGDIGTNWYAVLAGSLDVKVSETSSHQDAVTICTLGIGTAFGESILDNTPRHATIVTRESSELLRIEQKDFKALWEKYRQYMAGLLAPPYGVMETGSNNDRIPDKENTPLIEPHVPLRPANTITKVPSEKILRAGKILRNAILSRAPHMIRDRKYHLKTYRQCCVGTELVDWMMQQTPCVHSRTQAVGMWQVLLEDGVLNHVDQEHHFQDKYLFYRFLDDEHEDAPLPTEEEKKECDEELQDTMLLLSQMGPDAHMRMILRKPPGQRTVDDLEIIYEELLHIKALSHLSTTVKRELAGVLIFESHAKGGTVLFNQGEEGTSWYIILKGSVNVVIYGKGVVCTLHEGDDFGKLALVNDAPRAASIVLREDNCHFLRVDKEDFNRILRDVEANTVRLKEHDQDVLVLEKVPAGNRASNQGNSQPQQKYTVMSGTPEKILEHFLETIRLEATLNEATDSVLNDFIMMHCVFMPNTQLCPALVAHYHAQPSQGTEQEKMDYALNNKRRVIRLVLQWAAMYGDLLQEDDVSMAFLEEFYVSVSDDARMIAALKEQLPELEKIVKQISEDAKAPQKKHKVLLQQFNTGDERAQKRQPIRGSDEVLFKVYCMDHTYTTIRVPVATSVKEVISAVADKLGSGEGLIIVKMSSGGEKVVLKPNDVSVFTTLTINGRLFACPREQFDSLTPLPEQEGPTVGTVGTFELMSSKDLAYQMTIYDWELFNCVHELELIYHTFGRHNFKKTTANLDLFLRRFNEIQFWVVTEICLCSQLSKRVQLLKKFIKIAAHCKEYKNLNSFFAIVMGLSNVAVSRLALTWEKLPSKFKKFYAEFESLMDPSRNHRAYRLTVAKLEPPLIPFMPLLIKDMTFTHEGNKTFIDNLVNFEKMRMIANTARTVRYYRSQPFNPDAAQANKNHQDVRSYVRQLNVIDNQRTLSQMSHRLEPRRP
# [11] = measured here: PEO1 parental Z-AUC
structure (smiles),measurement,setting,value
COc1cc(N2CCN(C)CC2)ccc1Nc1ncc2c(n1)N(C)c1ccccc1C(=O)N2,Potency,[1],16.6 µM (active)
same,Potency,[2],16.6 µM (active)
same,Potency,[3],inactive
same,Z-AUC,[4],-0.466 (inactive)
same,Z-AUC,[4]; [11],-0.178
same,Z-AUC,[4]; measured here: PEO4 Z-AUC,0.52
CC1=C(c2ccc(O)cc2)[C@H](c2ccc(OCCN3CCCCC3)cc2)Oc2cc(O)ccc21,Potency,[1],inactive
same,Potency,[5],inactive
same,Potency,[3],inactive
Cn1cc(C2=C(c3cn(C)c4cc([N+](=O)[O-])ccc34)C(=O)NC2=O)c2ccccc21,Potency,[1],0.525 µM (active)
same,Potency,[2],0.417 µM (active)
same,Z-AUC,[4],-0.69 (inactive)
same,Z-AUC,[4]; [11],-0.95
same,Z-AUC,[4]; measured here: PEO4 Z-AUC,-1.21
COc1ncc(Nc2ncc(C(C)N3CCN(S(C)(=O)=O)CC3)cc2-c2nc(C)nc(N)n2)cc1F (stereo unspecified),Potency,[2],inactive
same,Potency,[3],inactive
same,Z-AUC,[4],0.314 (inactive)
same,Z-AUC,[4]; [11],0.577
same,Z-AUC,[4]; measured here: PEO4 Z-AUC,0.144
CC1(C)OCCn2c1nc1c(N3CCOCC3)nc(-c3cnc(N)nc3)nc12,Potency,[1],0.332 µM (active)
same,Potency,[3],inactive
same,Z-AUC,[4],-0.953 (inactive)
same,Z-AUC,[4]; [11],-0.219
same,Z-AUC,[4]; measured here: PEO4 Z-AUC,-0.151
Nc1nonc1-c1nc2cnccc2n1C1CC1,outcome,[6],inactive
same,outcome,[7],inactive
same,Potency,[1],20.6 µM (active)
same,Potency,[2],8.2 µM (active)
Cc1ccc2c(/C=C/c3ccc(N(C)C)cc3)ccnc2c1C,Potency,[8],inactive
same,Potency,[9],inactive
same,Potency,[10],inactive
Cn1cc(/C=C/c2ccc3ccccc3n2)c2ccccc21,Potency,[8],inactive
same,Potency,[9],inactive
same,Potency,[10],inactive
Cc1cccc(N(C(=O)c2csnn2)C(C(=O)NCc2ccccc2)c2cccs2)c1 (stereo unspecified),Potency,[8],inactive
same,Potency,[9],inactive
same,Potency,[10],inactive
CCOC(=O)c1ccc(N(C(=O)c2ccccc2)c2ccccc2)cc1,Potency,[8],inactive
same,Potency,[9],inactive
C(=C\c1ccnc2ccccc12)/c1ccc2ccccc2n1,Potency,[8],inactive
same,Potency,[9],inactive
same,Potency,[10],inactive
CC(=O)C(C(c1ccccc1)c1c[nH]c2ccccc12)[N+](=O)[O-] (stereo unspecified),Potency,[8],inactive
same,Potency,[9],inactive
Cc1cc(C)cc(NC(=O)c2sc3nc(-c4ccccc4)cn3c2C)c1,Potency,[8],inactive
same,Potency,[9],inactive
same,Potency,[10],inactive
COc1ccc(C(=O)c2ccc(OC)cc2OC)cc1,Potency,[8],inactive
same,Potency,[9],inactive
COc1cc(-c2noc(C)c2-c2ccc3[nH]ccc3c2)cc(OC)c1OC,Potency,[8],inactive
same,Potency,[9],inactive
same,Potency,[10],inactive
CN(CCc1ccccc1)C(=O)c1cc(COc2cccc(C(F)(F)F)c2)on1,Potency,[8],inactive
same,Potency,[9],inactive
same,Potency,[10],inactive
COc1ccc(C(=O)c2ccc(Br)cc2)c2ccccc12,Potency,[8],inactive
same,Potency,[9],inactive
same,Potency,[10],inactive
O=C(CN1Cc2ccccc2OC(c2ccsc2)C1)N1CCN(Cc2ccc3c(c2)OCO3)CC1 (stereo unspecified),Potency,[8],inactive
same,Potency,[9],inactive
same,Potency,[10],inactive
